Compound activity deposited in PubChem BioAssay by National Center for Advancing Translational Sciences (NCATS).
The list is not random: actives were taken first. Their share in the collection is about 12%.
PLK1 PBD inh: inhibitors of human PLK1 polo-box domain binding; P53350; Plk1 PBD binding of FITC phosphopeptide, fluorescence polarization; Potency, µM, for inactives: max response, negative = inhibition, actives largely listed as inhibitors; 360,000 tested, 2.8% active; note: series mostly up to about 57 µM; % is set by controls: 0 for no effect and ±100 for the full control effect; nearly all actives have a fitted effect of over 65% in size
Target sequence (P53350 whole entry, looked up, the tested form may be a part): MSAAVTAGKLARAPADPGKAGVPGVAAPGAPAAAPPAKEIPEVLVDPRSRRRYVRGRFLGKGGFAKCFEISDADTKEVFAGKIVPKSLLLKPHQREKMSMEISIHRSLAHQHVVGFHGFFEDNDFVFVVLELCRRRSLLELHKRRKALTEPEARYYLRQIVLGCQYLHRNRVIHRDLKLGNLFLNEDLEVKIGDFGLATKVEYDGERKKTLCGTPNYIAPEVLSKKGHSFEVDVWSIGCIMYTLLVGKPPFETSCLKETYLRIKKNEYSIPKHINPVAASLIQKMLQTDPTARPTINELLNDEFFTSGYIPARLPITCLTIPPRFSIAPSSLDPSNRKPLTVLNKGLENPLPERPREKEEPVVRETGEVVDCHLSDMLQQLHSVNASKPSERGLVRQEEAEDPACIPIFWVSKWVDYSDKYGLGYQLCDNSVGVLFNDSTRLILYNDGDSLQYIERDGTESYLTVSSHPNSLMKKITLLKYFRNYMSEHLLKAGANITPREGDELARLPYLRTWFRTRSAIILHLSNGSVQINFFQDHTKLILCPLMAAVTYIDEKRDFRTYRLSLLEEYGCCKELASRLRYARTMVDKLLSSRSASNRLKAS
G9a block: G9a (human) methyltransferase inhibition; Potency, µM (highest dose often 102 µM), for inactives: top-dose activity, negative = inhibition, actives largely listed as inhibitors; G9a H3K9 monomethylation, AlphaScreen, 2 h; 350,000 tested, 8.8% active; AID 504332; note: % is set by controls: 0 for no effect and ±100 for the full control effect; nearly all actives have a fitted effect of over 75% in size
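Enzyme 20 nM + cpd, 15 min RT; add b-H3K9 pep 500 nM / SAM 20 uM; 2 h RT; anti-H3K9me1 Ab 0.5 ug/mL + SA donor / anti-rabbit acceptor beads 20 ug/mL each, 10 min; AlphaScreen read.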
BAZ2B block: blocks human BAZ2B | Q9UIF8 | AlphaScreen BAZ2B-H3K14Ac peptide displacement | Potency, µM (doses to about 114 µM), for inactives: top-dose activity change, negative = inhibition, actives largely listed as inhibitors | 360,000 tested, 4.4% active | AID 504333; note: % is set by controls: 0 for no effect and ±100 for the full control effect; nearly all actives have a fitted effect of over 60% in size
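Multi-concentration screen (max 110 uM) measuring displacement of acetylated histone H3 peptide from BAZ2B by AlphaScreen, using 50 nM protein, 50 nM peptide and 10 ug/mL streptavidin donor plus Ni-chelate acceptor beads.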
HP1b binding inh: blocks HP1-beta chromodomain binding to methylated histone tails; AID 540317; 390,000 tested, 0.56% active; AlphaScreen HP1-beta / biotin-H3K9me3 peptide binding; Potency, µM (doses to about 114 µM), without a hit: at the highest dose activity change, negative = inhibition, hits mostly inhibitors; note: nearly all actives have a fitted effect of over 70% in size
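HP1-beta protein (50 nM final) preincubated 30 min at room temperature with biotinylated H3(1-18)K9me3 peptide (50 nM) in PBS pH 7.4, 0.01% Tween-20, then compound added for 30 min. AlphaScreen streptavidin donor/nickel chelate acceptor beads (10 ug/mL final), 30 min dark, luminescence read.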
JMJD2A Tudor: JMJD2A Tudor domain (human) inhibition. AlphaScreen JMJD2A-Tudor / H3K4me3 peptide binding. Potency, µM (top dose mostly 114 µM), inactives show at the top dose activity change, negative = inhibition, actives largely listed as inhibitors. 390,000 tested, 4.4% active. AID 504339; note: % is set by controls: 0 for no effect and ±100 for the full control effect; nearly all actives have a fitted effect of over 50% in size
Sfp PPTase inh: Sfp phosphopantetheinyl transferase inhibition; Q9F4F7; Biochemical Sfp PPTase activity, qHTS; Potency, µM, inactives show largest response in the series, negative = inhibition, hits mostly inhibitors; 310,000 tested, 3.5% active;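 note: the enzyme is Sfp with the accession as filed and its product quenches rhodamine fluorescence; 0% = enzyme reaction without inhibitor and -100% = no enzyme wells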
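With Hepes-Na pH 7.6 buffer containing 10 mM MgCl2, Sfp (15 nM) modified BHQ-2-YbbR (12.5 uM) using rhodamine-CoA (5 uM). Two reads 30 minutes apart at 525/598 nm yielded each well's rate.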
Active calls of the source: *; ? = inconclusive; nt = no result shown; [ ] = another dose, or the depositor's remark. Calls come from the whole dose curve; as a rule, active = well fitted curve in the direction sought with a large enough effect; inconclusive = small, poorly fitted or top-dose-only effect, or another doubt; inactive = no such curve, though single readings can be large; an effect the other way counts as inactive or inconclusive. Potency is the fitted concentration of half-maximal effect.

SMILES	PLK1 PBD inh	G9a block	BAZ2B block	HP1b binding inh	JMJD2A Tudor	Sfp PPTase inh
O=C(CN(Cc1ccco1)C(=O)CNS(=O)(=O)c1ccccc1)NCc1ccccc1	-6%	-1%[12.7 µM]	7%	41%	-1%	12%
CCc1ccccc1NCC(=O)Nc1ccccc1C(=O)OC	2%	8%	2%	33%	1%	3%
O=C1C2=C(C(=O)c3ccccc31)C1O[C@](c3ccsc3)(Cc3ccccc31)O2	nt	-38%[2.33 µM]	10µM*	nt	nt	-3%
Cc1cc(C)c(C)c(OCC(=O)Nc2ccc(S(=O)(=O)Nc3nc(C)cc(C)n3)cc2)c1	nt	14µM*	-15%	12%	-21%	nt
C=CCn1c(COc2ccccc2)nc2ccccc21	-5%	39%	2%	44%	13%	12%
COc1ccc2oc(=O)c(-c3csc(Nc4ccc(O)cc4)n3)cc2c1	-3%	?	?	-16%	-22%	25µM*
COc1cc(C2c3c(oc4ccccc4c3=O)C(=O)N2c2ccccn2)cc(OC)c1OC (centres undefined)	nt	24%[59 µM]	7%	20%	-10%	nt
COc1ccc(-c2cn3c(C)c(C(=O)Nc4cc(NC(C)=O)ccc4OC)sc3n2)cc1	6%	14µM*	-23%	5%	-12%	79µM*
CNC(=O)C(=O)Nc1c(O)c2ccccc2[nH]c1=O	-16%	nt	-12%	27%	-15%	22µM*
COc1ccc(N(C(C)C(=O)NC2CCCCCC2)S(C)(=O)=O)cc1 (centres undefined)	-26%	-20%[12.7 µM]	0%	4%	-3%[57.1 µM]	28%
COc1ccc(C(NC(=O)c2ccco2)c2ccc(OC)c(OC)c2)cc1OC	1%	4%	10%	26%	-6%	4%
Cc1sc2ncn(CC(=O)NCCCC(=O)Nc3ccc(C(C)C)cc3)c(=O)c2c1C	-10%	6%[59 µM]	2%	34%	-14%	11%
O=C(N/N=C\c1ccc(Cl)s1)c1ccc(Cn2cccn2)o1	27µM*	10%[59 µM]	8%	-10%	50µM*	-1%
CCc1cc(OCCCCNCc2ccccc2)ccc1Cl	-7%	?	?	25%	6.3µM*	-13%
CCN(CC)c1ccc(/C=C2\SC(=O)N(C(C)C)C2=O)o1	63%	7.1µM*	?	-11%	-35%	7.1µM*
Cc1ccc(OCC(=O)Nc2ccc3c(c2)nc(CCN2CCCC2)n3C)cc1	-2%	nt	nt	nt	nt	nt
Cc1ccc(NC(=O)C2C3C=CC(O3)C2C(=O)O)c(C)c1 (centres undefined)	-18%	40µM*	-2%	35%	-10%	-9%
COc1cc(-n2ccnc2SC)c(Cl)cc1Cl	19µM*	3%[59 µM]	13µM*	22µM*	-8%[11.4 µM]	16%
O=S(=O)(/N=C(/Nc1ccccn1)c1ccccc1)c1ccc(F)cc1	-5%	nt	2%	40%	-21%	6%
CCCCNC(=O)c1cc2c(-c3ccc(Cl)cc3)nn(C)c2s1	-1%	19%	-5%	56%	-3%	15%
Cc1sc2ncnc(N3CCC(C(=O)Nc4cc(S(C)(=O)=O)ccc4Cl)CC3)c2c1C	5%	-36%	1%	42%	-4%	nt
COc1ccc(NC(=O)C/C(C)=N/NC(=O)c2ccco2)c([N+](=O)[O-])c1	-4%	45µM*	-10%	16%	-14%	-2%
COc1ccc(-c2csc(NS(=O)(=O)c3ccc([N+](=O)[O-])cc3)n2)cc1	?	?	35µM*	-21%	?	4%
CCCCNCc1cccn1-c1ccccc1	-2%	?	71µM*	?	5µM*	-24%
Cc1c(C#N)c(NC(=O)CCl)n(Cc2cccs2)c1C	-11%	50µM*	-27%	26%	-16%	7%
SMILES	PLK1 PBD inh	G9a block	BAZ2B block	HP1b binding inh	JMJD2A Tudor	Sfp PPTase inh
Cn1ncc(Cl)c1C(=O)N/N=C/c1ccccn1	-3%	61%[59 µM]	22µM*	22%	?	?
CCCCN(CCCNC(=O)c1cc(Nc2ccc(OC)cc2)nc2ccccc12)Cc1ccccc1	nt	4%[59 µM]	nt	6%	-18%	nt
Cc1ccccc1OCC(=O)NN1CCN(C)CC1	-9%	-25%	-4%	13%	-11%	2%
CC(=O)N/C(=C\c1ccccc1)C(=O)OCC(=O)N(C)C1CCS(=O)(=O)C1 (centres undefined)	-6%	nt	nt	21%	-12%	nt
O=C(Nc1ccc(N2CCCC2)cc1)c1cc2ccccc2o1	-3%	nt	25µM*	-12%	?	?
S=C(NCc1ccco1)N1CCN(c2ccccc2Cl)CC1	-11%	56µM*	-32%	-11%	-28%	-1%
COc1ccc(OC)c(NC(=O)COC(=O)c2cc3c(s2)CCC3)c1	?	nt	10µM*	14µM*	28µM*	-22%
CC(=O)N1CCN(C(=S)NC(=O)c2ccc(S(=O)(=O)N3CCOCC3)cc2)CC1	-23%	?	50µM*	-27%	50µM*	?
Cc1cc(NC(=O)c2cccc(S(=O)(=O)Nc3cccc(C(=O)O)c3)c2)no1	3%	?	-4%	36%	-3%	-11%
Cc1cccc(NC(=O)CCc2c(C)nc3c(c(C)nn3C(C)(C)C)c2C)c1C	nt	15%[59 µM]	5%	17%	-14%	nt
Cc1ccc(C)c(NC(=S)NCc2ccccc2)c1	0%	24%	-25%	31%	-12%	21%
O=C1c2ccccc2NC(c2ccc(-c3cccs3)o2)N1O (centres undefined)	nt	3%[0.501 µM]	?	34%	-19%	nt
Cc1ccccc1NC(=O)CN1C(=O)CSc2ccc(S(=O)(=O)N3CCCCC3)cc21	21µM*	7%[59 µM]	-6%	2%	?	2%
CSc1nc2c(cc1C#N)CCC2	?	?	1%	27%	9%	-13%
COc1ccc(NC(=S)N2CCN(Cc3ccco3)CC2)c(OC)c1	-9%	-10%[59 µM]	-1%	21%	-12%	7%
CCc1ccc2nc(N(Cc3cccnc3)C(C)=O)sc2c1	nt	0%[59 µM]	-18%	38%	-12%	nt
C[Si](C)(C)C#Cc1ccccc1NC(=S)Nc1ccccc1	nt	nt	nt	nt	nt	79µM*
CCOC(=O)c1cccc(NC(=O)CCS(=O)(=O)c2ccc3c(c2)CCN3C(=O)CC)c1	nt	11µM*	nt	36%	25µM*	nt
C/C=C\C=C/C(=O)Nc1cccc(C2=NOC3(C2)C[C@H](C(N)=O)N(C(=O)CC)C3)c1 (some centres undefined)	-19%	?	0%	-39%	?	13µM*
CCCN1Cc2cccc(C(=O)N3CCN(c4cc(Cl)ccc4C)CC3)c2C1=O	-19%	-80%	15%	25%	-9%	3%
Cc1ccc2c(n1)sc1c(-c3ccc(Br)cc3)c(C#N)c(N)nc12	-8%	-14%[12.7 µM]	5%[57.1 µM]	55%	-10%	?
O=C(CS(=O)(=O)c1cccc2nsnc12)Nc1ccc(F)cc1F	nt	0%[59 µM]	-1%	23%	-10%	nt
CNC(=O)c1nc[nH]c1C(=O)NC	-5%	?	?	-2%	28µM*	-22%
